In PubChem BioAssay AID686979 (National Center for Advancing Translational Sciences (NCATS), 2013):
The campaign covered roughly 420,000 compounds. About 50,000 (12%) were called active. Inconclusive results (about 26%) are left out. This excerpt belongs to a sample that is enriched for actives. Values without a mark were called inactive. The call rests on the fitted dose curve; in most records, active means well fitted inhibition curve with a large enough effect; inconclusive means small, poorly fitted or top-dose-only effect; inactive means flat fitted curve, though single readings scatter.

Assay: qHTS for Inhibitors of human tyrosyl-DNA phosphodiesterase 1 (TDP1): qHTS in cells in presence of CPT; further: nearly all actives have a fitted effect of over 55% in size
Conditions: chicken DT40 Tdp1-/-;hTDP1 cells + 20 nM CPT, ATP luminescence, 48 h; series mostly up to 46.2 µM; activity change, negative = growth inhibition: at the top concentration
Procedure, shortened: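 Chicken DT40 Tdp1-/- cells complemented with human TDP1, 400 cells/well, exposed to compounds plus 20 nM camptothecin for at least 48 h at 37 C; viability read as ATP content by CellTiter-Glo luminescence.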
On the % scale 0 is the no-effect control and ±100 the full control effect; potency means the concentration at half of the fitted maximal effect.

Row | SMILES | activity change, negative = growth inhibition [%] | Potency
1 | CN1/C(=C\C(=O)c2cccnc2Cl)C(C)(C)c2ccccc21 |  | 20.6 µM (active)
2 | Cc1cc(C)cc(NS(=O)(=O)c2ccc(Oc3ncc(C(F)(F)F)cc3Cl)cc2)c1 |  | 23.1 µM (active)
3 | CCOC(=O)c1sc(=NC(=O)c2ccc(Br)cc2)n(C)c1C | 3.17 | 
4 | O=C(CSc1nnc(-c2ccccc2O)o1)NC1CCCCC1 | -22.7 | 
5 | Cc1ccc(S(=O)(=O)N2CCC(C(=O)OCC(=O)N(C)c3ccccc3)CC2)cc1C | -3.59 | 
6 | O=C(O)/C=C/C(=O)Nc1ccc(F)cc1F | 13.5 | 
7 | CCOc1ccccc1NC(=O)C1CCCN(S(=O)(=O)c2cn(C)cn2)C1 (centres undefined) | 13.4 | 
8 | C=CCn1c(SCC(=O)Nc2ccc(NC(C)=O)cc2)nc2sc(C)c(C)c2c1=O | -7.85 | 
9 | O=C(CC(NCc1cccnc1)C(=O)O)Nc1ccc(O)cc1 (centres undefined) | 10.1 | 
10 | COCC1CCCN(C(=O)c2ccc3oc(C(C)C)nc3c2)C1 (centres undefined) | -8.78 | 
11 | CCOc1ccccc1C(=O)NCC(c1ccc(N(C)C)cc1)N1CCCC1 (centres undefined) |  | 20.6 µM (active)
12 | COc1ccc2c(c1)CCc1c(C(=O)Nc3c(C)n(C)n(-c4ccccc4)c3=O)noc1-2 | -5.03 | 
13 | O=[N+]([O-])c1cccc(/C=N/Nc2ncc(Br)cn2)c1 | -2.55 | 
14 | Cc1cc2c(cc1C)NC1(C[C@H]3CCC(=O)N4CC[C@@H](C1)[C@@H]34)C(=NC(C)(C)CC(C)(C)C)N2 (some centres undefined) |  | 20.6 µM (active)
15 | CCOC(=O)c1c(C)[nH]c(C)c1S(=O)(=O)N(C)CC(=O)Nc1ccccc1C | -0.387 | 
16 | Fc1ccc(CN2CCc3nc(Nc4ccccc4)ncc3C2)cc1F |  | 11.6 µM (active)
17 | Fc1ccccc1C(c1nnnn1Cc1ccc2c(c1)OCO2)N1CCN(Cc2ccccc2)CC1 (centres undefined) |  | 14.6 µM (active)
18 | CCN(CC)CCCNC(=S)N(CCO)Cc1cc2cc3c(cc2[nH]c1=O)OCO3 | -8.99 | 
19 | CC(=O)NC(Cc1c[nH]c2ccccc12)C(=O)NCCc1ccccc1 (centres undefined) | -18.1 | 
20 | O=C(CCNC(=O)c1ccc([N+](=O)[O-])cc1)NC1CCCCC1 | -24.5 | 
21 | CCOc1ccc(S(=O)(=O)N/N=C(\C)c2ccc(Cl)c(Cl)c2Cl)cc1 | 1.94 | 
22 | CCn1c(SCC(=O)N/N=C/C=C/c2ccccc2[N+](=O)[O-])nnc1-c1ccccc1 | -26.3 | 
23 | COc1ccc(CCNC(=O)COC(=O)c2cnc(Cl)c(Cl)c2)cc1 | -10.5 | 
24 | C/C(CCc1ccccc1)=N\NC(=O)c1ccc(CN2CCOCC2)cc1 | -2.29 | 
25 | COc1ccc(NC(=S)NCCNC(C)=O)cc1 | -3.51 | 

Row | SMILES | activity change, negative = growth inhibition [%] | Potency
26 | CC1(c2cccc(N)c2)OCCO1 | -8.34 | 
27 | COc1ccc(CCNS(=O)(=O)c2cc3c(cc2C)NC(=O)CO3)cc1OC | 1.71 | 
28 | CC=CCn1c(SCCCc2ccccc2)nc2c1c(=O)[nH]c(=O)n2C |  | 20.6 µM (active)
29 | CCCCN(C=O)c1c(CC)nc2c(OCCC3CCCCC3)cccn12 |  | 16.4 µM (active)
30 | CC(Sc1nnc(-c2ccccc2F)n1C1CC1)C(N)=O (centres undefined) | 0.143 | 
31 | C[C@H](CO)N1C[C@H](C)[C@H](CN(C)CC2CC2)Oc2ccc(NC(=O)CCN3CCOCC3)cc2C1=O | 9.49 | 
32 | CCCN(CCC)CCNC(=O)Cn1cnc2sc(C)c(S(=O)(=O)N3CCC(C)CC3)c2c1=O | 4.45 | 
33 | CN(CC(=O)Nc1c(Cl)cccc1Cl)C(=O)CNC(=O)C1CCCCC1 | -1.71 | 
34 | CCOC(=O)c1ccc(NC(=O)c2c(NCc3cccc(OC)c3)sc3c2CCC3)cc1 |  | 10.3 µM (active)
35 | O=C(N/N=C/c1ccccc1O)/C(=C/c1ccccc1)CCO |  | 3.26 µM (active)
36 | COc1ccc(-c2nc(SCC(=O)N3CCOCC3)n[nH]2)cc1 | -6.79 | 
37 | COc1ccc(-c2sc3ccccc3c2-c2ccc(OCCN3CCOCC3)cc2)cc1 |  | 14.6 µM (active)
38 | CC(C)(C)C(=O)Cn1c(NCCO)nc2ccccc21 | -3.07 | 
39 | Cc1cc(C)c(S(=O)(=O)c2ccccc2)c(OC(=O)c2c(F)cccc2Cl)n1 | -13.3 | 
40 | COC(=O)c1ccc2nc(-c3ccc(Cl)cc3)c(Cc3cccc(F)c3)n2c1 |  | 20.6 µM (active)
41 | O=S(=O)(Nc1ccc(-n2cnnn2)cc1)c1ccc(Cl)cc1 | 1.72 | 
42 | Cn1cccc1/C=C1\SC(=O)N(CC(=O)Nc2ccc(F)cc2)C1=O | -23 | 
43 | CN(C(=O)C1CCN(c2ncnc3c2nc2n3CCCCC2)CC1)C1CCCCC1 |  | 20.6 µM (active)
44 | C/C(=N/OC(=O)c1ccc(Br)cc1)c1ccc(C)cc1 | 9.68 | 
45 | CN1CCN(c2ccc(CNS(=O)(=O)c3cccc(F)c3)cc2)CC1 | -2.6 | 
46 | CC(C)(c1ccccc1)c1ccc(OCCN)cc1 |  | 18.4 µM (active)
47 | COc1ccccc1C1C2=C(COC2=O)Nc2cc3c(cc21)OCO3 (centres undefined) | -8.64 | 
48 | Cc1ccc(S(=O)(=O)N2CCN(C(=O)c3ccc(-n4cncn4)c([N+](=O)[O-])c3)CC2)cc1 | -28.2 | 
49 | CCCN1CCN(CCCNC(=O)c2cnn(-c3ccc(C)cc3)c2-n2cccc2)CC1 | -24 | 
50 | CCCCCCNCCn1cnc2c(N)ncnc21 | 4.28 | 

Row | SMILES | activity change, negative = growth inhibition [%] | Potency
51 | Cn1c(=O)c2c(SCC(=O)NCC3CCCO3)nc(-c3ccccc3F)nc2n(C)c1=O (centres undefined) | -2.94 | 
52 | CN(Cc1ccc(CNC[C@H]2O[C@@H](n3cnc4c(N)ncnc43)[C@H](O)[C@@H]2O)o1)S(C)(=O)=O | -7.47 | 
53 | CCOc1ccc(NC(=O)c2cc(S(=O)(=O)N3CCCC3)c[nH]2)cc1 | -13.5 | 
54 | O=C(C1CC(=O)N(c2ccc(Br)cc2)C1)N1CCCC1 (centres undefined) | -5.65 | 
55 | Nc1nc(Nc2ccccc2)nc(NCCO)c1[N+](=O)[O-] | -8.15 | 
56 | Cc1cc2nn(-c3ccc(Cl)cc3)nc2cc1NC(=O)C(C)C | -6.45 | 
57 | N#CC1(NC(=O)COC(=O)CCN=C2NS(=O)(=O)c3ccccc32)CCCCC1 | 12.3 | 
58 | O=C(OCCN1C(=O)c2ccccc2C1=O)[C@@H]1CC(O)CN1S(=O)(=O)c1ccccc1[N+](=O)[O-] (some centres undefined) | -7.37 | 
59 | NC(=O)C1CCN(C(=O)c2ccc(C(F)(F)F)cc2)CC1 |  | inactive
60 | CCOc1cc(/C=N/NC(=O)c2cccc(S(=O)(=O)N3CCOCC3)c2)ccc1OCC(=O)N(C)C | 0.118 | 
61 | Cc1cn([C@H]2C[C@H](O)[C@@H](/C=C/C(=O)NCCCc3ccccc3)O2)c(=O)[nH]c1=O | 9.83 | 
62 | CC1CCN(C(=O)c2ccccc2NC(=O)Cc2ccccc2)CC1 | -0.159 | 
63 | Cn1ncc2c(N3CCCCC3)nc(NCCCO)nc21 | -2.76 | 
64 | COc1ccc(NC(=O)C2CCCN(S(=O)(=O)c3cccc4nonc34)C2)cc1Cl (centres undefined) | -7.61 | 
65 | COc1ccc(CN2C(=O)C(C)S/C2=N/N=C/c2ccco2)cc1 (centres undefined) | -9.51 | 
66 | Cc1cccn2cc(-c3cccc(S(=O)(=O)N4CCCCC4)c3)nc12 | -24 | 
67 | CCOc1ccc(N(CC(=O)NCc2ccc(OC)cc2)S(=O)(=O)c2c(C)noc2C)cc1 | 1.59 | 
68 | CCOC(=O)CN1CCC(c2ccccc2)CC1 | -1.52 | 
69 | Nc1[nH][nH]c(=O)c1N=Nc1ccc2c(c1)OCO2 | -26.6 | 
70 | COC(=O)[C@H](CC(C)C)NC(=O)N1CCCCC1C (some centres undefined) | -20.3 | 
71 | O=C(Nc1ccc(Br)cn1)c1ccc([N+](=O)[O-])cc1Cl | -29.8 | 
72 | CS(=O)(=O)c1ccc(Cl)c(NC(=O)COC(=O)c2cccc(S(=O)(=O)N3CCCC3)c2)c1 | -20.5 | 
73 | O=c1ccn([C@@H]2O[C@H](CNS(=O)(=O)c3cc4ccccc4s3)[C@@H](O)[C@H]2O)c(=O)[nH]1 | -10.7 | 
74 | O=C(NCCCN1CCOCC1)c1cc(-c2ccccc2F)no1 | -15 | 
